The supplement of paper PMC10849652
Of roughly 8,800 targets only a part is listed; those with a hit were picked by preference. About 0.5% of all pairs of compound and target were hits. Values without a mark were called inactive.

Legend:
Assay in all cases: log2 fold change, soluble protein after heating vs DMSO (PISA); higher = thermal stabilisation; K562 lysate, 10 uM; active = over 0.2 and 3.5 SD of the protein, either way, in both replicates (recomputed)
[1] = compound: CN1CC[C@H](c2c(O)cc(O)c3c(=O)cc(-c4ccccc4Cl)oc23)[C@H](O)C1 [alvocidib]
Outline: (§1)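 To prepare the extract, K562 pellets were dounce-homogenised in PBS pH 7.4 with 1 mM MgCl2, giving crude material at 1 mg/mL protein. This was treated with 10 μM compound for 30 min, then heated in aliquots for 3 min over 48°C-58°C before pooling and addition of NP-40 to 0.5% at 4°C. Centrifugation at 21,000xg for 90 min left soluble protein in the supernatant, which TMTpro 16plex LC-MS/MS quantified with equalised channel sums. Results are log-two fold changes in thermal stability compared with solvent controls, from duplicates.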

[2] = compound: CN1CCc2c(c3ccccc3n2Cc2ccc(C(=O)NO)cc2)C1 [Tubastatin A]
Outline: as §1

[3] = compound: CNC(=O)C1=CC=CC=C1NC2=NC(=NC=C2Cl)NC3=C(C=C(C=C3)N4CCOCC4)OC
Outline: as §1

[4] = compound: CNC(=O)c1ccc(Nc2ncc(C(F)(F)F)c(NCc3nccnc3N(C)S(C)(=O)=O)n2)cc1 [defactinib]
Outline: as §1

[5] = compound: CNc1nc(-c2ccc3c(N)n[nH]c3c2)cc(N2C[C@@H](C(=O)NC3CCCCC3)CC[C@H]2C)n1
Outline: as §1

[6] = compound: COC(=O)N[C@@H](C)CNc1nccc(-c2cn(C(C)C)nc2-c2cc(Cl)cc(NS(C)(=O)=O)c2F)n1 [encorafenib]
Outline: as §1

[7] = compound: COC(=O)[C@H](CCSC)NC(=O)C1=C(C=C(C=C1)NC[C@H](CS)N)C2=CC=CC=C2
Outline: as §1

[8] = compound: COc1cc(Nc2ncc3c(n2)-c2ccc(Cl)cc2C(c2c(F)cccc2OC)=NC3)ccc1C(=O)O [alisertib]
Outline: as §1

[9] = compound: COc1cc2nc(-c3cc(F)ccc3O)nc(N[C@@H]3CNC[C@H]3C(C)(C)O)c2cc1OC
Outline: as §1

[10] = compound: COc1cc2ncnc(Nc3ccc(F)c(Cl)c3)c2cc1OCCCN1CCOCC1 [gefitinib]
Outline: as §1

[11] = compound: CS(=O)(=O)CCNCc1ccc(-c2ccc3ncnc(Nc4ccc(OCc5cccc(F)c5)c(Cl)c4)c3c2)o1 [lapatinib]
Outline: as §1

[12] = compound: CS(=O)(=O)N1CCN(Cc2cc3nc(-c4cccc5[nH]ncc45)nc(N4CCOCC4)c3s2)CC1 [pictilisib]
Outline: as §1

[13] = compound: C[C@@H](Oc1cc(-c2cnn(C3CCNCC3)c2)cnc1N)c1c(Cl)ccc(F)c1Cl [crizotinib]
Outline: as §1

[14] = compound: C[C@H](C1=CC=C(C=C1)C(=O)NC2=C3C=CNC3=NC=C2)N
Outline: as §1

[15] = compound: C[C@H](Nc1ncnc2nc[nH]c12)c1cc2cccc(Cl)c2c(=O)n1-c1ccccc1 [duvelisib]
Outline: as §1

[16] = compound: Cc1cc(Nc2cc(CN3CCOCC3)c3nc(C)c(Cc4ccc(Cl)cc4F)n3n2)n[nH]1 [gandotinib]
Outline: as §1

[17] = compound: Cc1cc(Nc2cc(N3CCN(C)CC3)nc(Sc3ccc(NC(=O)C4CC4)cc3)n2)n[nH]1 [tozasertib]
Outline: as §1

[18] = compound: Cc1ccc(-n2nc(C(C)(C)C)cc2NC(=O)Nc2ccc(OCCN3CCOCC3)c3ccccc23)cc1 [doramapimod]
Outline: as §1

[19] = compound: Cc1ccc(NC(=O)c2ccc(CN3CC[C@H](N(C)C)C3)c(C(F)(F)F)c2)cc1Nc1nccc(-c2cncnc2)n1 [bafetinib]
Outline: as §1

[20] = compound: Cc1cccc(CC(=O)N2CCc3c2ccc(-c2cn(C)c4ncnc(N)c24)c3F)n1
Outline: as §1

Sequence of UniProt Q01968 (Q01968 whole entry, looked up): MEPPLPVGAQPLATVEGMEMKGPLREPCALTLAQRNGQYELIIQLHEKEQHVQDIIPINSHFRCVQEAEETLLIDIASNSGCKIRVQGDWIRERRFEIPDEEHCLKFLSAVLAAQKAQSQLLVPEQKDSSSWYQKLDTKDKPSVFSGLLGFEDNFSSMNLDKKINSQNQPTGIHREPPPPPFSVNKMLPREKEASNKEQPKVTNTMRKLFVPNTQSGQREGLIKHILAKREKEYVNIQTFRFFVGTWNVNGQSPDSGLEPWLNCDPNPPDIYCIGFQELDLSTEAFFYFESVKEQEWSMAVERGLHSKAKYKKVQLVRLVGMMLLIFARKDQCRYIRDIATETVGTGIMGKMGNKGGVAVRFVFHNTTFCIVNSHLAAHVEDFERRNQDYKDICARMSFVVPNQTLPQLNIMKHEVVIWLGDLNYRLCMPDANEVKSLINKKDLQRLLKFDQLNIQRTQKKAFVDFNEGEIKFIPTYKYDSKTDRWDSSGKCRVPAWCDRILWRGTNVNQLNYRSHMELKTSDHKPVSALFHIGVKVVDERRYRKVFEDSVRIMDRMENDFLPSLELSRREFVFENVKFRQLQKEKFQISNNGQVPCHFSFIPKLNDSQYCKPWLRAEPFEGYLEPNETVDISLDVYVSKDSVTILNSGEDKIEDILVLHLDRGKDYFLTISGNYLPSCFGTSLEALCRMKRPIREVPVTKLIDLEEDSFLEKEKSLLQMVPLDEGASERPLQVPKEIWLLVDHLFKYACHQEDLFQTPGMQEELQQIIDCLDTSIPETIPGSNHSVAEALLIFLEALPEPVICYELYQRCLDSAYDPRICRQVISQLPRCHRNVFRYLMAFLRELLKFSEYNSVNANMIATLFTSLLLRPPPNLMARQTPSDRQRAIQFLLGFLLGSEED
Sequence of UniProt Q8IVI9 (Q8IVI9 whole entry, looked up): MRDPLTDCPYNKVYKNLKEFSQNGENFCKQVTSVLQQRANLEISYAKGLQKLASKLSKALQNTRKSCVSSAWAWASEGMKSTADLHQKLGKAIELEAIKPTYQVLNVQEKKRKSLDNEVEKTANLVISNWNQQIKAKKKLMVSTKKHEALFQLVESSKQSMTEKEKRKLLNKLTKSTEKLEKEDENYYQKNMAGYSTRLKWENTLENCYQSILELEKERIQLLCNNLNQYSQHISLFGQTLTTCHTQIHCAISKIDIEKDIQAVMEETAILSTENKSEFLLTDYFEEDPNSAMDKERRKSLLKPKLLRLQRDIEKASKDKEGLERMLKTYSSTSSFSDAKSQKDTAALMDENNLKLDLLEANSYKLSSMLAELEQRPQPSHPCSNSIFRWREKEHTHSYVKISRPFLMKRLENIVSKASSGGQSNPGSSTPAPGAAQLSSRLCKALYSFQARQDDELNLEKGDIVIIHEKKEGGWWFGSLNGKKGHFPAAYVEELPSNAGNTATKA
Sequence of UniProt P03886 (P03886 whole entry, looked up): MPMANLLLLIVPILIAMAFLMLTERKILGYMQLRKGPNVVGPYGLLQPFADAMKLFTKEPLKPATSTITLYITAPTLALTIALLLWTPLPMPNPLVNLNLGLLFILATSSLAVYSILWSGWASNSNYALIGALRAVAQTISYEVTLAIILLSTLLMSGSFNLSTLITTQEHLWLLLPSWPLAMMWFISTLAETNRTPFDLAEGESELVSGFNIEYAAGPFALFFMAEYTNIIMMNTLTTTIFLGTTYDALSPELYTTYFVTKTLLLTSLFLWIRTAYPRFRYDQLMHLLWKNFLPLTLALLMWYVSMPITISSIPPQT
Sequence of UniProt Q15102 (Q15102 whole entry, looked up): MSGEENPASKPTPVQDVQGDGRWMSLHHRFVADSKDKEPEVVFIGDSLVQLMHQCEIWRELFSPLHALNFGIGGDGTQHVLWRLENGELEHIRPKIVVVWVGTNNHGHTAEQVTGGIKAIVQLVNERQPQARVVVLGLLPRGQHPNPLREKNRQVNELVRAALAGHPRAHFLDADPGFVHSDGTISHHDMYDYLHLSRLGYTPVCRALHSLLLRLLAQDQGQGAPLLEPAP
Sequence of UniProt Q8TDX7 (Q8TDX7 whole entry, looked up): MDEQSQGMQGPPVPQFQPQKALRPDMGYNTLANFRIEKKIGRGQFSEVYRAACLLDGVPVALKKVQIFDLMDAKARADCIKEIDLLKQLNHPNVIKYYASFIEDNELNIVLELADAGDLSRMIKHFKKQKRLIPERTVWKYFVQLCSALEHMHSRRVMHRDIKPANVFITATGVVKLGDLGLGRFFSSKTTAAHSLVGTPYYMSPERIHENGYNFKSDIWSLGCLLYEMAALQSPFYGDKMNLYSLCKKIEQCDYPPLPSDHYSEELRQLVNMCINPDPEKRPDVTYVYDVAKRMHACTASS
Sequence of UniProt Q86UW6 (Q86UW6 whole entry, looked up): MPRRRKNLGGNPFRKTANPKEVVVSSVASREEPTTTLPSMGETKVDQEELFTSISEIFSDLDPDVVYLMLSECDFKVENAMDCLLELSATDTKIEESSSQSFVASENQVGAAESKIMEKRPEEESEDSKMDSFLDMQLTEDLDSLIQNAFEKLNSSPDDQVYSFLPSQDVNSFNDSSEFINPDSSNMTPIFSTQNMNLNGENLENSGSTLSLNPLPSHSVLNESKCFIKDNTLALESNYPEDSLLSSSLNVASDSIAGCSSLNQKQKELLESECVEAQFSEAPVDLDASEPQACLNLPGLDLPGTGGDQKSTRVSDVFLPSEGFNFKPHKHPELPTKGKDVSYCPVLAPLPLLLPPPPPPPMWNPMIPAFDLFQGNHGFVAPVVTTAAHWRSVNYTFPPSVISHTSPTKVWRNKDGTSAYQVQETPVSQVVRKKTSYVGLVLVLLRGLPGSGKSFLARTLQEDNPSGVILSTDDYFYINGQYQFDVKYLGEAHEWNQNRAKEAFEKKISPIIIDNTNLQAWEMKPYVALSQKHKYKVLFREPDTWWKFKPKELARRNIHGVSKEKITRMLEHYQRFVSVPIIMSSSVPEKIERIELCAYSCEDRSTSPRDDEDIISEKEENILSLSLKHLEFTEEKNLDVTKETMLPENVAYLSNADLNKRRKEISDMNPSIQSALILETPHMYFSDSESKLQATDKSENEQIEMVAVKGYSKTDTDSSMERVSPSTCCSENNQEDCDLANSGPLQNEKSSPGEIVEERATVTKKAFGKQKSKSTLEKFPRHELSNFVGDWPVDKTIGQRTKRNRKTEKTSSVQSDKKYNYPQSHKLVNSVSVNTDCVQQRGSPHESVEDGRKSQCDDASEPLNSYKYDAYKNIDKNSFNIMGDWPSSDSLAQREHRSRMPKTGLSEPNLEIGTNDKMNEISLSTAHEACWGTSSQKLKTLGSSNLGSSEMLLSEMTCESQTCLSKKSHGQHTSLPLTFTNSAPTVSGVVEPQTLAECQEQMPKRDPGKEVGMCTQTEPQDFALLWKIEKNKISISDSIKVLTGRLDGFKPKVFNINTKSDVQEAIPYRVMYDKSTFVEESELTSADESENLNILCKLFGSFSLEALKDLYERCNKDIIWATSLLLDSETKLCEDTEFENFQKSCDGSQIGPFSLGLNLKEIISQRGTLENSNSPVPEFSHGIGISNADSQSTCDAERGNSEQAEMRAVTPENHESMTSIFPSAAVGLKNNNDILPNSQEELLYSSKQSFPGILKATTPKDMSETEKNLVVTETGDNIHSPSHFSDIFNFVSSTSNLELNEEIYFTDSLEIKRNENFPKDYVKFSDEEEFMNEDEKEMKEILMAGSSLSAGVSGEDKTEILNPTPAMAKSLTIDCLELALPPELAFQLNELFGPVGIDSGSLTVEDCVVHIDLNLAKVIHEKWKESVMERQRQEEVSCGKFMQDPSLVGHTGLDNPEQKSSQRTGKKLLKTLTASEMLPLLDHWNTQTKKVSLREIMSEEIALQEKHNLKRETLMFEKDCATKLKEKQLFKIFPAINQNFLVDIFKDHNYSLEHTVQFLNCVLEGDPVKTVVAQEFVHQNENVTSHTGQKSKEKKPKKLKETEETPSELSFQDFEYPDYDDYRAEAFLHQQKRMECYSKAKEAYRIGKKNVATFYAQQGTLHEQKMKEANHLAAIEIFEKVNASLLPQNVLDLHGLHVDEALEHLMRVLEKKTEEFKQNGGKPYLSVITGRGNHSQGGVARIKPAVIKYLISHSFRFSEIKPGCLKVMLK
Sequence of UniProt Q9H4L5 (Q9H4L5 whole entry, looked up): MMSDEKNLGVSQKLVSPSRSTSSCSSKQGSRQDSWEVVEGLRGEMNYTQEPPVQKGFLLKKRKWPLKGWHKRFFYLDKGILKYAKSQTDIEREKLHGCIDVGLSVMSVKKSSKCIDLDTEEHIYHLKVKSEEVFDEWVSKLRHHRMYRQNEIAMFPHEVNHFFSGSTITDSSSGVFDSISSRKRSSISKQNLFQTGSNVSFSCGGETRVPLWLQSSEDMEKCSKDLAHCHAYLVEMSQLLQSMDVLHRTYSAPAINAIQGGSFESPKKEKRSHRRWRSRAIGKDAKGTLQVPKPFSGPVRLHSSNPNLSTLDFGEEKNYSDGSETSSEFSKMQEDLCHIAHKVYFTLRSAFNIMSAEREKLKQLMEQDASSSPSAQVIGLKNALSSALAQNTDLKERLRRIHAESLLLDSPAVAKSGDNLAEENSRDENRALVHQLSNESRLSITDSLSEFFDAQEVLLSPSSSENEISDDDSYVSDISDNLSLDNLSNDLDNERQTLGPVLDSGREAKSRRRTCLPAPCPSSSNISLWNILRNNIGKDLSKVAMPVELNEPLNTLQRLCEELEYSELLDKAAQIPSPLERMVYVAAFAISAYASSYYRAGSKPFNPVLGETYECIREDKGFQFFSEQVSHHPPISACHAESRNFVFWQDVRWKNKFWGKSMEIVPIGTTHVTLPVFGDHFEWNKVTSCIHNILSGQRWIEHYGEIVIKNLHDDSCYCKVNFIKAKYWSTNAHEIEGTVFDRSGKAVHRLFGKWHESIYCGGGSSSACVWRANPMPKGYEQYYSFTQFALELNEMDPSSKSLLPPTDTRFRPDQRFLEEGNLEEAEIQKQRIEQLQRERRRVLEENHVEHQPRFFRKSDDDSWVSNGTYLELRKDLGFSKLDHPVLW

Row | Target | log2 fold change [1] | log2 fold change [2] | log2 fold change [3] | log2 fold change [4] | log2 fold change [5] | log2 fold change [6] | log2 fold change [7] | log2 fold change [8] | log2 fold change [9] | log2 fold change [10] | log2 fold change [11] | log2 fold change [12] | log2 fold change [13] | log2 fold change [14] | log2 fold change [15] | log2 fold change [16] | log2 fold change [17] | log2 fold change [18] | log2 fold change [19] | log2 fold change [20]
1 | PAFAH1B3 (UniProt Q15102) | 0.005 | -0.067 | 0.019 | 0.065 | -0.017 | -0.016 | 0.212 (active) | 0.058 | -0.022 | -0.02 | -0.034 | -0.024 | -0.01 | -0.016 | -0.024 | -0.001 | 0.054 | 0 | 0.048 | -0.001
2 | NOSTRIN (UniProt Q8IVI9) | -0.009 | -0.35 (active) | 0.027 | 0.07 | 0.061 | -0.112 | 0.11 | -0.019 | 0 | 0.004 | -0.022 | -0.011 | 0.06 | 0.017 | 0.047 | -0.047 | 0.058 | -0.03 | -0.078 | -0.012
3 | N4BP2 (UniProt Q86UW6) | 0.063 | -0.17 | 0.052 | 0.021 | -0.004 | 0.06 | 0.003 | 0.016 | 0 | -0.005 | 0.003 | 0.054 | 0.002 | -0.236 (active) | 0.028 | 0.014 | -0.032 | -0.015 | -0.038 | 0.149
4 | MT-ND1 (UniProt P03886) | -0.149 | -0.037 | 0.043 | 0.081 | 0.014 | 0.046 | -0.051 | 0.032 | -0.073 | 0.087 | -0.025 | -0.03 | -0.062 | -0.342 (active) | -0.052 | 0.061 | -0.074 | 0.041 | 0.022 | 0.007
5 | OSBPL3 isoform 2 (UniProt Q9H4L5) | -0.013 | -0.161 | 0.056 | -0.11 | -0.033 | 0.03 | 0.052 | -0.043 | -0.002 | 0.206 | 0.073 | -0.039 | 0.014 | -0.045 | 0.03 | -0.052 | -0.005 | 0.107 | 0.269 | 0.035
6 | NEK7 (UniProt Q8TDX7) | -0.055 | -0.113 | 0.552 (active) | 0.007 | -0.013 | 0 | 0.003 | 0.038 | 0.057 | -0.049 | -0.035 | -0.018 | -0.045 | -0.062 | -0.026 | -0.031 | -0.022 | 0.016 | -0.026 | 0.15
7 | OCRL (UniProt Q01968) | -0.002 | -0.105 | 0.074 | 0.123 | -0.051 | 0.045 | -0.006 | 0.016 | -0.082 | 0.049 | 0.008 | -0.029 | -0.047 | -0.029 | -0.013 | -0.009 | 0 | 0.033 | 0.001 | 0.047
8 | NOSIP (UniProt Q9Y314) | -0.02 | -0.156 | 0.018 | 0.05 | 0.004 | 0.014 | 0.02 | -0.016 | 0.015 | -0.049 | -0.03 | -0.042 | -0.026 | 0.02 | -0.004 | 0.017 | -0.053 | 0.013 | -0.003 | 0.038
